# Source: PubChem BioAssay AID1347383 (Zoeller Lab, School of Medicine, Boston University, 2020)
# Active and inactive are the calls of the source.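 The calls were made as follows: active = cell survival after UV exposure 2 SD above solvent-only control wells at 10 µM, confirmed on one or two repeats; inactive = the rest.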
# Test: protection of CHO cells from pyrene-fatty acid UV killing, primary screen, phospholipid biosynthesis inhibitor project, ZR-82 cells, Analyticon library, screen 2 (AID 1347383);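 also: survival reflects blocked phospholipid synthesis cutting uptake of the phototoxic fatty acid; compound and fatty acid exposure 3 h then viability read next day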
# Conditions: ZR-82 CHO cells, CellTiter Blue, at 10 µM, peroxisome-deficient CHO-K1 variant, with DGAT-1, DGAT-2 and ACAT inhibitors
row,Compound,outcome
1,O=C1CC(c2ccc(O)c(O)c2)Oc2cc(O)cc(O)c21 (centres undefined),inactive
2,CC(=O)/C=C(O)/C=C/c1ccc(O)cc1,inactive
3,O=C1c2cccc(O)c2C(=O)c2c(O)cccc21,inactive
4,COc1ccc(CC2C(=O)OCC2Cc2cc(OC)c3c(c2)OCO3)cc1OC (centres undefined),inactive
5,C=C[C@]1(C)C[C@](O)([C@@H]2OC2(C)C)Oc2c1c(=O)oc1cccc(CC)c21,inactive
6,O=c1c(O)c(-c2cc(O)c(O)c(O)c2)oc2cc(O)cc(O)c12,inactive
7,O=C(O)c1cc(O)c2c(c1)C(=O)c1cc(O)cc(O)c1C2=O,inactive
8,CC1=C2C(=O)O[C@@H](c3ccoc3)[C@]2(C)CCC1=O,inactive
9,COc1c(C2=Cc3ccc(O)cc3OC2)ccc(O)c1CC=C(C)C,inactive
10,O=C(Cc1ccccc1)O[C@@H]1[C@@H](O)[C@H](O)[C@@H](CO)O[C@H]1O,inactive
11,CCCCCCCCCCC1CC2=C(OC(CCCCCCC)CC2=O)C(=O)O1 (centres undefined),inactive
12,C=CC(C)(C)c1cc2cc3c(cc2oc1=O)OC(C(C)(C)OC(C)=O)C3 (centres undefined),inactive
13,O=C(O)CCC1OC(=O)C(O)=C1c1ccccc1 (centres undefined),inactive
14,O=c1c(-c2ccc(O)cc2O)coc2cc(O)cc(O)c12,inactive
15,C/C=C/C(O)CC(=O)O (centres undefined),inactive
16,COc1cc2c(c(OC)c1OC)-c1ccc(OC)c(=O)cc1[C@@H](NC(C)=O)CC2,inactive
17,Cc1c(O)cc2c(c1O)C(=O)c1ccccc1C2=O,inactive
18,OCCc1ccc(O)cc1O,inactive
19,C=C1CCc2occ(C)c2[C@H]2[C@H]1[C@@]13O[C@@]1(C[C@@H](C)[C@H]3OC(C)=O)[C@H]1O[C@@]21C,inactive
20,CC(=O)NC(Cc1c[nH]c2ccccc12)C(=O)O (centres undefined),inactive

row,Compound,outcome
1,O=C(CCc1ccc(O)cc1)c1c(O)cc(O)cc1O,inactive
2,COC1OC(OC)C(O)(CC/C=C(\C)CC/C=C(\C)C(=O)O)C1O (centres undefined),inactive
3,CC(C)(O)[C@@H]1CCC(C)([C@H]2CC[C@]3(C)[C@@H]2[C@H](O)CC2[C@@]4(C)CC[C@H](O)C(C)(C)[C@@H]4CC[C@]23C)O1 (some centres undefined),inactive
4,CC(=O)OC(C)C(C)(O)C(=O)O[C@@H]1CC[C@]2(C)CC(=O)C(=C(C)C)C[C@H]2[C@]1(C)OC(C)=O (some centres undefined),inactive
5,COc1ccc2ccc(=O)oc2c1,inactive
6,CC1(O)CC(C)(O)C2=C(O1)C(=O)c1ccccc12 (centres undefined),inactive
7,CC[C@H](CC[C@@H](C)[C@H]1CC[C@H]2[C@@H]3CC=C4C[C@@H](O)CC[C@]4(C)[C@H]3CC[C@]12C)C(C)C,inactive
8,COc1cc(O)cc(O)c1C(=O)c1ccc(O)c(O)c1,inactive
9,C/C=C/C=C/C(CC(=O)O)Nc1ccc(C=O)cc1 (centres undefined),inactive
10,OC1C(c2ccccc2)CCC(c2ccccc2)C1O (centres undefined),inactive
11,C=CCc1ccc(O)c(O)c1,inactive
12,COCc1c(OC)cc2c(c1O)C(O)OCC2 (centres undefined),inactive
13,CC(C)C(=O)C1(C(C)CC(=O)O)CCC(C)C(=O)C1 (centres undefined),inactive
14,C=C[C@@]1(C)CCC2=C(C1)C(=O)CC1[C@](C)(C(=O)O)CCC[C@]21C (some centres undefined),inactive
15,O=C(/C=C/c1ccccc1)c1ccccc1O,inactive
16,COc1c(C(=O)CC(=O)c2ccccc2)ccc2occc12,inactive
17,C=CCc1ccc(OC(C)Cc2cc(OC)c(OC)c(OC)c2)c(OC)c1 (centres undefined),inactive
18,CCC(C)(O)C(O)C(=O)OCC1CC[N+]2([O-])CCCC12 (centres undefined),inactive
19,COC(=O)C1=CO[C@@H](C)[C@H]2CN3CCc4c([nH]c5ccccc45)[C@@H]3C[C@H]12,active
